Consider 40 sequences from the OligoGym collection.
Further: reference of the scale not given here.

The first assay deals with PHF15. Briefly: pooled miR-30 sensor sort-seq; sequence = guide strand. The settings on record: shRNA.
In turn, TAGATGTCGCATGACTGTCAGT showed a sensor-assay potency score (higher = more potent) of -1.14.

In turn, TAATATAGTCCGCATTTCCAGG displayed a sensor-assay potency score (higher = more potent) of -1.26.

Regarding TTGTCTGCTAATATAGTCCGCA, the sensor-assay potency score (higher = more potent) was 0.0345.

In turn, TTGACCTCATCGTTGTCTGCTA registered a sensor-assay potency score (higher = more potent) of -0.147.

As to TTCAATAAGTTTCATCTGCAGG, the sensor-assay potency score (higher = more potent) was -0.499.

Regarding TTGTCTGGAGTCGTCCGTGAAC, the sensor-assay potency score (higher = more potent) is -1.11.

Turning to TTGTCCACCTCGTCGGTCTTGG, the sensor-assay potency score (higher = more potent) was -0.798.

Another assay deals with PHF19. The assay is described as above. The settings on record: shRNA.
For TAGTTGGTGATAGATGACTTGA, the sensor-assay potency score (higher = more potent) was -1.21.

For the sequence TTTATAACTGTTCAGAGCGTTG, the sensor-assay potency score (higher = more potent) is -1.51.

For the sequence TTTTCTTCTATAAACTCGCCTT, the sensor-assay potency score (higher = more potent) is -0.149.

TGAATCTTTTTGAAGGTGCAGA: the sensor-assay potency score (higher = more potent) was found to be 0.0337.

TTTTATAACTGTTCAGAGCGTT yielded a sensor-assay potency score (higher = more potent) of 0.145.

For the sequence TTTGAAGTTGTTCTTGACCTTC, the sensor-assay potency score (higher = more potent) was -0.341.

TAACATTGCAGCATCCGCAGGT showed a sensor-assay potency score (higher = more potent) of 0.519.

For the sequence TAAACTTTGAATTTCATCCAGC, the sensor-assay potency score (higher = more potent) came to 0.174.

For TTGCTTAGAGCTGCTGACCCTC, the sensor-assay potency score (higher = more potent) is -1.03.

For TTGTTCTTGACCTTCGCCAGGG, the sensor-assay potency score (higher = more potent) worked out at 0.174.

Sequence TTCTTGATCTCCTTGCCGCAGA yielded a sensor-assay potency score (higher = more potent) of -0.66.

In turn, TTGAATTTCATCCAGCGTGAAG returned a sensor-assay potency score (higher = more potent) of -1.1.

A further assay deals with PHF20. The assay is described as above. The note with it: shRNA.
On to TTGAATTTACAACTGTCTCCAA, for which the sensor-assay potency score (higher = more potent) stood at 0.401.

TTAATGGGACTTCACATCCTTT came in with a sensor-assay potency score (higher = more potent) of -1.47.

The sequence TAAACTTCTCTCGTTTATCAGG gave a sensor-assay potency score (higher = more potent) of -1.02.

TTAACTTTCCTTCTTTATCAGG: the sensor-assay potency score (higher = more potent) is -0.815.

Sequence TGACAGTCTGAACTACTCCATC returned a sensor-assay potency score (higher = more potent) of -1.04.

As for TTTTAAACAGTCCACAACTTTG, the sensor-assay potency score (higher = more potent) was -1.74.

Consider TTGTGTGAGGACCCACACCTGG, for which the sensor-assay potency score (higher = more potent) was -1.15.

TTTGTTACTTCCACAGTCGAAA had a sensor-assay potency score (higher = more potent) of -0.866.

TTGACAGTCTGAACTACTCCAT displayed a sensor-assay potency score (higher = more potent) of -0.0489.

For TTCTCAATGGAGTCCATCCTGT, the sensor-assay potency score (higher = more potent) was -0.423.

Turning to TTCCTTGTCTTCCTTCTCGTTC, the sensor-assay potency score (higher = more potent) was -0.88.

On to TAAACTTATGGTCTAGGTCGAC, for which the sensor-assay potency score (higher = more potent) is -0.7.

The next assay deals with PHF23. The assay is described as above. The settings on record: shRNA.
With TAACATGTGATCAGATCCCATG, the sensor-assay potency score (higher = more potent) was -0.921.

TTTAACTTCCGCTTCTTGCTCT displayed a sensor-assay potency score (higher = more potent) of 0.601.

The sequence TTCTCTTGGATGACTTTGCTTT displayed a sensor-assay potency score (higher = more potent) of -0.308.

As for TATGCCAAAACAAAACTGCAGA, the sensor-assay potency score (higher = more potent) is -0.479.

With TTCTTGCTCTTCTTGATTCGAG, the sensor-assay potency score (higher = more potent) is -0.558.

As to TTGCCATCTCTTCTTCTTCTTC, the sensor-assay potency score (higher = more potent) was -0.747.

Regarding TTAACTTCCGCTTCTTGCTCTT, the sensor-assay potency score (higher = more potent) was 0.475.

With TTCTTAATCTTAGCACAGGAGA, the sensor-assay potency score (higher = more potent) was -1.04.

Consider TAACTTCCGCTTCTTGCTCTTC, for which the sensor-assay potency score (higher = more potent) was -0.863.
